# Screening data deposited in PubChem BioAssay by National Center for Advancing Translational Sciences (NCATS).
# ALDH1A1 block – ALDH1A1 (human) enzyme inhibition. P00352. Purified ALDH1A1, NADH fluorescence, propionaldehyde substrate. hit rate 7.3% among 220,000. Potency, µM (top dose mostly 75.3 µM), without a hit: top-dose activity, negative = inhibition, hits mostly inhibitors;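 further: potency means the concentration at half of the fitted maximal effect; plate controls were no enzyme wells and a reference inhibitor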
# Lamin A splicing – modulators of lamin A splicing | hit rate 0.01% among 200,000 | Potency, µM (highest dose often 46.1 µM), for inactives: at the top dose ratio change, negative = inhibition, most hits filed as inhibitors | HeLa LMNA splicing GFP/RFP minigene ratio, 48 h; active means well fitted inhibition curve with a large enough effect in the signal ratio, with a control signal flat, not every such curve was filed as active; inconclusive means small, poorly fitted or top-dose-only effect, or effect the other way, or a change in a side signal; the % refers to the signal ratio; further: potency means the concentration at half of the fitted maximal effect
#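 S3 HeLa stable clones carrying a lamin A-EGFP splicing minigene plus DsRed2 were seeded at 600 cells/well in Opti-MEM with 2% FBS, pin-dosed and incubated 48 h at 37°C. Acumen cytometry (488 nm) gave the GFP/RFP total-intensity ratio.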
# HPGD block – inhibitors of human 15-hydroxyprostaglandin dehydrogenase (HPGD) | P15428 | purified HPGD, NADH fluorescence kinetic, PGE2 substrate | Potency, µM, without a hit: top-dose activity change, negative = inhibition, most hits filed as inhibitors | hit rate 4.3% among 150,000 | AID 894; further: potency means the concentration at half of the fitted maximal effect
# Target sequence (P15428 whole entry, looked up): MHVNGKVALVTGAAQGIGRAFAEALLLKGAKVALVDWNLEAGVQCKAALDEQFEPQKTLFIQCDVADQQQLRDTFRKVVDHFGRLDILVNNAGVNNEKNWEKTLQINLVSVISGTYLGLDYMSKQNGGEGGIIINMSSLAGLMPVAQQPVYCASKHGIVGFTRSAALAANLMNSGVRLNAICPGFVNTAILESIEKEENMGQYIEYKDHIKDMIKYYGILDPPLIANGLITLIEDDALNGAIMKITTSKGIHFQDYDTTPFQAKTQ
#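 NADH formation kinetics: reaction with 30 uM PGE2 and 1 mM NAD+ (final), 20 nM enzyme, Tris-HCl pH 8 with Tween 20, after 15 min compound preincubation at room temperature. Fluorescence change, last versus first of five reads.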
# Luc counter – Kinase-Glo luciferase inhibition (counter-screen); Q27757; Kinase-Glo luciferase, ATP luminescence, 8 min; Potency, µM (highest dose often 38.3 µM), for inactives: at the highest dose activity change, negative = inhibition, actives largely listed as inhibitors; hit rate 0.28% among 200,000; AID 1379; active means well fitted inhibition curve with a large enough effect; inconclusive means small, poorly fitted or top-dose-only effect; further: potency means the concentration at half of the fitted maximal effect; nearly all actives have a fitted effect of over 60% in size
#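 Compound is pinned into ATP-containing buffer (10 uM ATP, imidazole pH 7.2, 7 mM MgCl2). Kinase-Glo luciferase reagent is then added. Light output is recorded following an 8-min room-temperature incubation.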
# PNC assembly inh – inhibitors of perinucleolar compartment assembly; PC3M PTB-GFP, PNC prevalence imaging, 16 h; stronger effect = lower value; activity change (PNC), negative = inhibition, % at 10 µM; hit rate 3.1% among 140,000;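 active means readout at or below -70, meaning at least 70% loss of cells showing the perinucleolar compartment, a nuclear body marking cancer cells; inconclusive means readout between -30 and a set limit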;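 further: plate controls were DMSO wells for no effect and camptothecin positive control wells for full effect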
#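 PC3M cells stably expressing PTB-GFP, 750–1000 cells/well, treated 16 h at 37 °C with compound (23 nl of library stock), in duplicate. After paraformaldehyde fixation and Hoechst stain, imaged at 20x; PNC prevalence scored by image analysis.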
# * hit, by the source's call; ? = inconclusive; . = no result shown; [ ] = remark or other dose. Sampled rows, rich in hits. Any-hit rate of the full collection: about 10%. Unless noted, the call rests on the fitted dose curve; in most records, active means well fitted inhibition curve with a large enough effect (not every such curve was filed as active); inconclusive means small, poorly fitted or top-dose-only effect, or another doubt; inactive means no such curve, though single readings can be large or run the other way. Unless noted, on the % scale 0 is the no-effect control and ±100 the full control effect.
SMILES,ALDH1A1 block,Lamin A splicing,HPGD block,Luc counter,PNC assembly inh
COc1cccc(C(c2sc3nc(C)nn3c2O)N2CCc3ccccc3C2)c1 (centres undefined),?,-8%,11µM*,-1%,14
CCN(CC)COC(=S)S,2.8µM*,.,3.2µM*,-3%[7.66 µM],.
COC(=O)c1cccc(Cn2cc([N+](=O)[O-])cn2)c1,5%,-19%[46 µM],.,2%,.
CCC(=O)N1CCN(c2ccc(Cl)cc2NC(=O)Cc2ccc(Cl)cc2)CC1,?,-1%,-9%,3%,-82*
CO[C@H]1COC(=O)[C@@H](C)COC(=O)[C@H](C)NC(=O)C/C=C\[C@H]1C,14%[13.5 µM],.,.,.,.
Cc1ccc(CNS(=O)(=O)c2ccc(F)c(C(=O)Nc3ccc(C)c(F)c3)c2)cc1,.,-8%[46 µM],.,.,.
Cc1cccc(NC(=O)CCc2ccccc2)c1,0%,.,.,.,.
CCN(CC)S(=O)(=O)c1ccc2c(c1)nc(CN(C)C(=O)Nc1ccc(C)c(Cl)c1)n2C,.,0%[46 µM],.,.,.
N#C/C(=C\c1cn(Cc2ccccc2C#N)c2ccccc12)C(=O)NCc1cccs1,7.9µM*,8%,?,-5%,69
Cc1cnnn1-c1ccc(C(=O)CCl)cc1,0.89µM*,9%,?,0%,50
O=C(CCCSc1nc2ccccc2s1)Nc1nccs1,16µM*,-1%,25µM*,-7%,15
CCCc1c(OCCCCc2nn[nH]n2)ccc(C(C)=O)c1O,5%,?,-12%,1%,-9
Cc1cc(C(F)(F)F)nn1Cc1ccc(C(=O)NCc2ccco2)o1,18µM*,15%,?,0%,?
O=C1CCCC(O)=C1N=Nc1c(Cl)cc(C(F)(F)F)cc1Cl,-4%,.,.,.,.
COC(=O)c1cccc(-n2c(C)cc(C=O)c2C)c1C,0.63µM*,1%,-11%,-6%,5
Cc1ccc(C(=O)Nc2ccccc2N2CCCCC2)cc1[N+](=O)[O-],-5%,.,.,1%,.
Cc1ccc(OCC(=O)NC2CC(C)(C)NC(C)(C)C2)c(C)c1,6%,.,.,-1%,.
Cn1cc(C(=O)N/N=C/C(Br)=C/c2ccccc2)ccc1=O,?,?,28µM*,2%,8
COc1ccccc1NS(=O)(=O)c1cc(NC(=O)c2sccc2C)ccc1N1CCCC1,10µM*,-21%[46 µM],.,5%,.
O=C1C(Nc2ccccc2)=CC(=O)c2ncccc21,16µM*,.,.,.,.
O=C(NCc1cccs1)C1CC(c2ccc(Cl)c(Cl)c2)=NO1 (centres undefined),?,-4%[46 µM],.,-3%,.
CCOc1cc(N2CCCC2)ccc1[N+](=O)[O-],-3%,-1%,-11%,-3%,4
CCCCC1(C)OC(=O)C(=Cc2ccc(N(CC)CC)cc2)C(=O)O1 (centres undefined),0.4µM*,2%,20µM*,-8%,19
Cc1ccc(C(=O)OCC(=O)NCc2cccs2)cc1,-4%,-8%,?,0%,39
Cc1cn(C(=O)c2ccccc2)c(=S)n1-c1ccc(Cl)cc1,-4%,-1%,?,-1%,-100*
SMILES,ALDH1A1 block,Lamin A splicing,HPGD block,Luc counter,PNC assembly inh
COc1ccc(CCNC(=O)C(=O)NCCOc2ccccc2)cc1OC,4µM*,1%,-15%,4%,?
O=C(c1cccc(F)c1)N1CCC2(CC1)CCN(c1cccc(-c3ccccc3)c1)CC2,?,.,-16%,-3%,.
CCCc1cc(=O)oc2cc(C)c(CN3CCCC3)c(O)c12,35µM*,0%,-13%,-4%,-14
NC(=O)C1CCN(C(=O)c2cc3n(n2)C(C(F)(F)F)CC(c2ccco2)N3)CC1 (centres undefined),12µM*,-6%,-11%,-1%,-4
O=C(/C=C/c1ccc(Cl)cc1)Nc1nccs1,2%,.,.,-8%,.
Cc1ccc(C)c(S(=O)(=O)N/N=C/c2cccnc2)c1,8.9µM*,-5%,-10%,4%,-11
O=c1cc(Cl)c(-c2ccccc2)n[nH]1,0%,-28%,28µM*,-3%,25
CCN(Cc1cc(Cl)cc(C)c1O)Cc1c(O)ccc2ccccc12,-2%[13.5 µM],.,-6%,-4%[7.66 µM],.
COc1cccc(Nc2nc3ccc(OC)cc3s2)c1,19%,.,.,-3%,.
Cc1nn(Cc2c(Cl)cccc2Cl)c(C)c1NC(=O)CCCn1nc(C)c([N+](=O)[O-])c1C,3.5µM*,-4%,-12%,-2%,10
C/C(=N\NC(N)=S)C1(C)CCCCC1,?,-6%,3%,2%,?
O=c1c2ccccc2nnn1CSc1nnc(C2COc3ccccc3O2)n1-c1ccccc1 (centres undefined),-15%,?,-5%,0%,-7
COc1ccc(NC(=O)C2CCN(S(=O)(=O)c3ccc(OC)c(OC)c3)CC2)c(OC)c1,-8%,-2%,-6%,-3%,-121*
OCC(CO)(CO)N=Cc1c(O)ccc2ccccc12,?,22%,-20%,1%,-3
O=C(C1=C(O)C(=O)N(CCOCCO)C1c1cccs1)c1cccs1 (centres undefined),2.2µM*,?,-10%,-4%,-3
CC1CC(C)CN(CC(=O)NC(c2ccccc2)c2ccccc2)C1 (centres undefined),11µM*,.,.,-5%,.
Cc1c(NC(=O)C(C)OC(=O)c2sc3ccccc3c2Cl)c(=O)n(-c2ccccc2)n1C (centres undefined),-4%,0%,-9%,-3%,-116*
COc1ccc(Cl)cc1NC(=O)CN1C(=O)CCS(=O)(=O)c2ccccc21,4%,-11%,-14%,4%,-100*
Cc1[nH]n(C(N)=S)c(=O)c1N=Nc1ccc(S(=O)(=O)N2CCCCCC2)cc1,11µM*,8%,16µM*,-7%,15
